The campaign covered roughly 220,000 compounds. About 2,000 (0.91%) were called active. Not shown: some 2% with an inconclusive outcome. Only a sample is shown. Measured potencies and affinities stand elsewhere. A number with no mark means an inactive call. No stated cut-off is given here; in the data, inconclusive means inhibition above about 80% without an active follow-up result; inactive means below that; test concentration not stated here.
Test: M. tuberculosis H37Rv growth inhibitors, H37Rv strain (AID 1626);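 further: bacteria incubated seven days before Alamar blue readout; 0% = bacteria only wells and 100% = bacteria with antibiotic wells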
Conditions: hits give high values, concentration not given here

| SMILES | inhibition |
| --- | --- |
| COc1ccccc1NC(=O)N1CCN(CCc2ccccc2)CC1 | -2.85% |
| CC(=O)OCC1OC(OC(C)=O)C(NC(=O)c2cccnc2)C(OC(C)=O)C1OC(C)=O (centres undefined) | -0.72% |
| CCCCN(C(=O)c1cc2ccccc2o1)c1c(N)n(CC(C)C)c(=O)[nH]c1=O | 9.87% |
| COc1ccc(-c2c(C)[nH]n3c(=O)c(Cc4ccccc4)c(C)nc23)cc1OC | 38.6% |
| Cc1[nH]n2c(=O)c3c(nc2c1-c1cccc2ccccc12)CCC3 | -8.68% |
| Nc1[nH]n2c(=O)c3c(nc2c1N=Nc1ccccc1)CCCC3 | 79.3% |
| Cc1ccc(-c2[nH]n3c(=O)c4c(nc3c2C)CCCC4)cc1 | 5.52% |
| O=c1c2c(nc3c(-c4ccccc4)c[nH]n13)CCC2 | 2.63% |
| COc1ccc(-c2c(C)[nH]n3c(=O)c(Cc4ccccc4)c(C)nc23)cc1 | 70.9% |
| COc1cccc(N=Nc2c(N)[nH]n3c(=O)c4c(nc23)CCCC4)c1 | 19.3% |
| O=c1c2c(nc3c(-c4ccccc4)c[nH]n13)CCCC2 | 14.2% |
| CC(=O)Nc1ccc2c(CSc3nnc(-c4cccnc4)n3-c3ccc(C)cc3C)cc(=O)oc2c1 | -5.62% |
| Cc1ccc(CNC(=O)CSc2nc(C)cc(C)c2C#N)cc1 | -9.02% |
| C/C(=N\NC(=O)C1(C)NC(C)(C)Cc2ccccc21)c1ccccc1 (centres undefined) | 1.17% |
| COc1ccc(C(=O)Nc2ccc(N3CCN(c4ccc(OC)cc4)CC3)c(C#N)c2)cc1 | -7.83% |
| COc1ccc(-n2c(=S)[nH]c3cc(C(=O)NCCCN4CCCC4=O)ccc3c2=O)cc1OC | -1.47% |
| CC(=O)COC(=O)CNC(=O)c1ccc(Br)cc1 | -5.11% |
| Cc1cccc(N(Cc2cc3ccccc3[nH]c2=O)C(=O)c2ccco2)c1C | 4.31% |
| COc1ccc(NC(=O)CCOc2ccccc2)c(OC)c1 | -0.51% |
| COC(=O)c1cccc(NC(=O)CCCOc2cccc(C)c2)c1 | -9.57% |

| SMILES | inhibition |
| --- | --- |
| O=C(CCCCCNC(=S)Nc1ccccc1)C[N+](=O)[O-] | -1.95% |
| Cc1c(-c2ccccc2)[nH]n2c(=O)c3c(nc12)CCCC3 | 6.84% |
| Cc1[nH]n2c(=O)c3c(nc2c1-c1ccccc1)CCC3 | 3.85% |
| CN(C)c1cc(-c2cccc([N+](=O)[O-])c2)oc(=O)c1Cl | 1.64% |
| Cc1ccc(C(=O)NCCN2C3=NC[C@@H](Cc4ccccc4)N3C[C@H]2Cc2ccc(O)cc2)cc1Br | 40.7% |
| Cc1ccc(C(=O)N[C@@H](C)CN2C3=NC[C@H](Cc4ccccc4)N3C[C@H]2Cc2ccc(O)cc2)cc1Br | 21.4% |
| COc1ccc(C[C@@H]2CN3C(=NC[C@@H]3C)N2C[C@H](C)NC(=O)c2ccc(C)c(Br)c2)cc1 | 8.27% |
| Cc1ccc(C(=O)NCCN2C3=NC[C@H](Cc4ccc(O)cc4)N3C[C@H]2Cc2ccc(O)cc2)cc1Br | 13.6% |
| Cc1cc(=O)oc(C)c1C(=O)Nc1cccc(F)c1 | -6.13% |
| CNC(=S)Nc1cccc(C(C)=O)c1 | -3.56% |
| Cc1ccc(N=C2NC(=O)/C(=C/c3cccnc3)S2)c(C)c1 | 20.4% |
| COc1ccc(-c2nc(Cn3c(SCc4cccc(F)c4)nc4ccncc43)c(C)o2)cc1OC | 55.2% |
| COc1cc2nc(SCc3ccc(F)cc3)n(Cc3cccs3)c(=N)c2cc1OC | 8.63% |
| COCCCn1c(SCc2cccc(OC)c2)nc2cc(OC)c(OC)cc2c1=N | 6.91% |
| COCCCn1c(SCc2ccc(OC)cc2)nc2cc(OC)c(OC)cc2c1=N | 1.79% |
| COc1ccc(-c2nc(Cn3c(SCc4ccc(F)cc4)nc4ccncc43)c(C)o2)cc1OC | 67.8% |
| COCCCn1c(SCc2ccccc2)nc2cc(OC)c(OC)cc2c1=N | 0.99% |
| COc1cc2nc(SCc3ccc(C(F)(F)F)cc3)n(Cc3cccs3)c(=N)c2cc1OC | -5.09% |
| COc1cc2nc(SCc3ccc(Cl)cc3Cl)n(Cc3cccs3)c(=N)c2cc1OC | 11.9% |
| O=C(C(=O)N1CCc2ccccc2C1)c1cn(CC(=O)N2CCOCC2)c2ccccc12 | -0.84% |

| SMILES | inhibition |
| --- | --- |
| CCOC(=O)/C=C(\C)N1N=C(c2ccccc2)CC1c1ccccc1 (centres undefined) | 33.1% |
| C=CCOc1ccccc1CNCCc1ccc(S(N)(=O)=O)cc1 | 0.31% |
| CCOC(=O)c1cccc(NC(=S)NCc2ccc(C)cc2)c1 | 2.33% |
| COCCNC(=O)c1cccc(C)c1[N+](=O)[O-] | 3.44% |
| CC1CC1C(=O)OCC(=O)Nc1cccc(S(=O)(=O)NC2=NCCCCC2)c1 (centres undefined) | -7.4% |
| COc1ccc(CCNC(=O)C2CC3Cn4c(nc5ccccc54)C3N2Cc2ccccc2)cc1 (centres undefined) | -0.23% |
| Cc1ccc(S(=O)(=O)CCC(=O)OCC(=O)N2CC(=O)Nc3ccccc32)cc1 | -1.54% |
| COc1ccc(-n2c(SCC(=O)Nc3cc(C(=O)O)ccc3C)nc3ccccc3c2=O)cc1Cl | -8.45% |
| CN1/C(=C\C(=O)c2cccnc2)C(C)(C)c2ccccc21 | -3.35% |
| CN1/C(=C\C(=O)c2cncc(Br)c2)C(C)(C)c2ccccc21 | 25.1% |
| Cc1ccc2cc3cc(C(=O)N4CCC5(CC4)OCCO5)oc3nc2c1 | -1.4% |
| COc1ccc2nc3oc(C(=O)N4CCC5(CC4)OCCO5)cc3cc2c1 | 5.85% |
| CCN(C(=O)CSc1cc(C)c2cccc(C)c2n1)C1CCS(=O)(=O)C1 (centres undefined) | 1.8% |
| O=C(CCC1CCCN(C(=O)CC2=CCCCC2)C1)N1CCN(c2ccccn2)CC1 (centres undefined) | 8.51% |
| CCSc1nnc([C@H](Cc2ccccc2)NC(=O)OC(C)(C)C)o1 | 14.6% |
| NS(=O)(=O)c1ccc(CCNC(=O)NC23CC4CC(CC(C4)C2)C3)cc1 | 3.03% |
| O=C(NCCC1=CCCCC1)NC1CCCCC1 | -1.65% |
| COc1ccc(CCNC(=O)NC23CC4CC(CC(C4)C2)C3)cc1OC | -2.6% |
| O=C(NCCCO)NC12CC3CC(CC(C3)C1)C2 | 1.78% |
